Experimental data taken from PubChem BioAssay (EPA / NIEHS).
Inconclusive results are not listed. Activity calls are given as the source filed them. How the source made its calls: active means hit-call score of the fitted dose curve at least 0.9, where 1 is the maximum; inconclusive means response in the unintended direction; inactive means score below 0.9.

Test: ACEA_ER_AUC_viability: ACEA Biosciences xCELLigence Real-Time Cell Analysis on Estrogen Receptor Agonism for Viability (AID 2283782);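 further: continuous compound exposure with impedance area under curve over 80 h; hit means loss of impedance signal meaning reduced cell growth or viability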
Method in brief: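 T47D cells preconditioned in phenol red-free RPMI with charcoal-stripped FBS, then dosed with 8-point 1:4 series from 100 uM (up to 0.5% DMSO). Impedance monitored up to ~80 h; area-under-curve loss versus DMSO taken as viability.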

Row | SMILES | outcome | AC50
1 | O=C(Cl)OCCOCCOC(=O)Cl | inactive | 
2 | CCCCS(=O)(=O)Cl |  | 53.1 µM (active)
3 | c1ccc2sc(SNC3CCCCC3)nc2c1 |  | 85.5 µM (active)
4 | O=NN1CCCCCCC1 | inactive | 
5 | CC(C)(COCC1CO1)COCC1CO1 (stereo not given) |  | 29.9 µM (active)
